This is part of a sample that, as a whole, favours compounds with a hit. Of some 83,000 tested, about 20% had one in any assay.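 How to read the values: 0–100, growth inhibition (40 = 60% inhibited); 0, no net growth; -100 to 0, cell death (-40 = 40% of starting cells died; -100 = all dead).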 Activity calls are given as the source filed them. The calls were made as follows: active = growth percent below 10; inactive = the rest.
How the values were obtained:
Assay in all cases: NCI-60 one-dose screen, 48 h (100 = growth as untreated, 0 = no growth, -100 = all killed)
Details in all cases: 10 µM unless noted
NCI-H23 lung = system: NCI-H23 lung
NCI-H226 lung = system: NCI-H226 lung
NCI-H322M lung = system: NCI-H322M lung
HOP-62 NSCLC = system: HOP-62 NSCLC
NCI-H460 lung = system: NCI-H460 lung
HOP-92 NSCLC = system: HOP-92 NSCLC
NCI-H522 lung = system: NCI-H522 lung
A549/ATCC NSCLC = system: A549/ATCC NSCLC
786-0 renal = system: 786-0 renal
COLO 205 colon = system: COLO 205 colon
DU-145 prostate = system: DU-145 prostate
K-562 leukemia = system: K-562 leukemia
MALME-3M melanoma = system: MALME-3M melanoma
MDA-MB-231 breast = system: MDA-MB-231 breast
RXF 393 renal = system: RXF 393 renal
SF-268 CNS = system: SF-268 CNS
SF-295 CNS = system: SF-295 CNS
SF-539 CNS = system: SF-539 CNS
UACC-257 melanoma = system: UACC-257 melanoma
M14 melanoma = system: M14 melanoma

Measured: growth

COc1ccc(C/C(C)=C(\c2ccc(O)cc2)c2ccc(OCCN3CCCCC3)cc2)cc1
inactive: NCI-H23 lung 90.1% | NCI-H226 lung 103% | NCI-H322M lung 93.8% | HOP-62 NSCLC 95.6% | NCI-H460 lung 72.6% | HOP-92 NSCLC 72.3% | NCI-H522 lung 87.7% | A549/ATCC NSCLC 79.2% | 786-0 renal 76.8% | COLO 205 colon 89.4% | DU-145 prostate 90.8% | K-562 leukemia 22.8% | MALME-3M melanoma 87.6% | MDA-MB-231 breast 104% | RXF 393 renal 79.9% | SF-268 CNS 81.7% | SF-295 CNS 98.8% | SF-539 CNS 83% | UACC-257 melanoma 110% | M14 melanoma 40.4%

CN(C)CCCC1(c2ccc(F)cc2)OCc2cc(-c3csc4ccccc34)ccc21 (stereo not given)
inactive: NCI-H23 lung 48.2% | NCI-H226 lung 87.3% | NCI-H322M lung 27% | HOP-62 NSCLC 39.2% | HOP-92 NSCLC 26.4% | A549/ATCC NSCLC 24.4% | 786-0 renal 52.8% | MDA-MB-231 breast 10.6% | SF-268 CNS 38.6%
active: NCI-H460 lung -89.9% | NCI-H522 lung 7.99% | COLO 205 colon -67.8% | DU-145 prostate -0.822% | K-562 leukemia -31.8% | MALME-3M melanoma -92.1% | RXF 393 renal 4.01% | SF-295 CNS -52% | SF-539 CNS -81.7% | UACC-257 melanoma -48% | M14 melanoma -57%

CCN(CCNc1ccc(C)c2sc3cc(Cl)ccc3c(=O)c12)CC(C)(C)O
inactive: NCI-H23 lung 82.3% | NCI-H226 lung 87.6% | NCI-H322M lung 74% | HOP-62 NSCLC 45.3% | NCI-H460 lung 44.4% | HOP-92 NSCLC 48.3% | NCI-H522 lung 76.7% | A549/ATCC NSCLC 50.9% | 786-0 renal 47.6% | COLO 205 colon 21.4% | DU-145 prostate 86.8% | K-562 leukemia 29.7% | MALME-3M melanoma 67.5% | MDA-MB-231 breast 32% | SF-268 CNS 79.8% | SF-295 CNS 88% | SF-539 CNS 65.8%
active: RXF 393 renal -18.5% | UACC-257 melanoma -8.78% | M14 melanoma -65.9%

O=C1Nc2ccccc2/C1=N/N1C(=O)CN(CCCl)C1=O
inactive: NCI-H23 lung 100% | NCI-H226 lung 95.1% | NCI-H322M lung 101% | HOP-62 NSCLC 97.5% | NCI-H460 lung 102% | HOP-92 NSCLC 110% | NCI-H522 lung 89.7% | A549/ATCC NSCLC 104% | 786-0 renal 101% | COLO 205 colon 112% | DU-145 prostate 119% | K-562 leukemia 97.5% | MALME-3M melanoma 107% | MDA-MB-231 breast 117% | RXF 393 renal 115% | SF-268 CNS 102% | SF-295 CNS 99.6% | SF-539 CNS 105% | UACC-257 melanoma 96.6% | M14 melanoma 107%

Cc1ccc2c(c1)nc(C)n2-c1ncnc2c1CC(C)c1cc(O)ccc1N2C (stereo not given)
inactive: NCI-H23 lung 65.7% | NCI-H226 lung 74.1% | NCI-H322M lung 64% | HOP-62 NSCLC 37.8% | NCI-H460 lung 19.7% | HOP-92 NSCLC 24.7% | NCI-H522 lung 23.6% | A549/ATCC NSCLC 31% | 786-0 renal 33.4% | COLO 205 colon 98.5% | DU-145 prostate 42.1% | K-562 leukemia 14.8% | MALME-3M melanoma 48.9% | MDA-MB-231 breast 50.8% | RXF 393 renal 10.7% | SF-268 CNS 44.1% | SF-295 CNS 11.1% | SF-539 CNS 28.7% | UACC-257 melanoma 17.9% | M14 melanoma 15%

COCCn1cc(-c2nc(-c3cn(CCOC)c4ncccc34)cs2)c2cc(F)ccc21
inactive: NCI-H23 lung 53.5% | NCI-H226 lung 75.4% | NCI-H322M lung 46.9% | HOP-62 NSCLC 74.4% | NCI-H460 lung 49.7% | HOP-92 NSCLC 56.9% | NCI-H522 lung 33.3% | A549/ATCC NSCLC 53.7% | 786-0 renal 76.6% | COLO 205 colon 35.5% | DU-145 prostate 86.1% | K-562 leukemia 63.7% | MALME-3M melanoma 95.3% | MDA-MB-231 breast 44.9% | RXF 393 renal 86.5% | SF-268 CNS 91.6% | SF-295 CNS 74.7% | SF-539 CNS 76.1% | UACC-257 melanoma 69.5% | M14 melanoma 66.6%

COc1ccc(C2CC(c3ccccc3)=NN2C(=O)c2cc(OC)c(OC)c(OC)c2)cc1O (stereo not given)
inactive: NCI-H23 lung 35.6% | NCI-H226 lung 27.4% | NCI-H322M lung 57.5% | HOP-62 NSCLC 49.4% | HOP-92 NSCLC 28% | A549/ATCC NSCLC 29.5% | 786-0 renal 20.4% | COLO 205 colon 71% | DU-145 prostate 25.8% | K-562 leukemia 14.1% | MALME-3M melanoma 81.8% | SF-268 CNS 49.9% | UACC-257 melanoma 66.2% | M14 melanoma 13.4%
active: NCI-H460 lung 6.52% | NCI-H522 lung -3.83% | MDA-MB-231 breast 8.45% | RXF 393 renal -9.96% | SF-295 CNS 5.83% | SF-539 CNS -15.7%

N#Cc1ccc(O)c(C2=NCC(c3ccc(-c4ccccc4)cc3)O2)c1 (stereo not given)
inactive: NCI-H23 lung 27.8% | NCI-H226 lung 29.8% | NCI-H322M lung 33% | HOP-92 NSCLC 35% | 786-0 renal 20.1% | DU-145 prostate 30.5% | MALME-3M melanoma 17.4% | MDA-MB-231 breast 25% | RXF 393 renal 42.2% | SF-268 CNS 19.7% | SF-295 CNS 19.4% | UACC-257 melanoma 13.2%
active: HOP-62 NSCLC 2.79% | NCI-H460 lung 1.31% | NCI-H522 lung -8.42% | A549/ATCC NSCLC 2.62% | COLO 205 colon 1.08% | K-562 leukemia 7.82% | SF-539 CNS -9.06% | M14 melanoma -16.6%
